This is an account of results in PubChem BioAssay (NCI).

Molecules are shown by their SMILES. “And” between values parts separate entries of the source, which are not always exact repeats. Equal values may be shown once. This is part of a sample that, as a whole, favours compounds with a hit. Of some 83,000 tested, about 20% had one in any assay.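 Cell lines were cultured in 96-well plates, exposed to a single compound concentration, and assessed for percent growth 48 hours later.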 The source made the active and inactive calls. The calls were made as follows: active = growth percent below 10; inactive = the rest.

Holding throughout (test): NCI-60 one-dose screen, 48 h (100 = growth as untreated, 0 = no growth, -100 = all killed)
Settings in all cases: 10 µM unless noted

Assay [1] deals with MALME-3M melanoma.
Assay [2] concerns MDA-MB-231 breast.
Assay [3] concerns RXF 393 renal.
The test system of assay [4] is SF-268 CNS.
Assay [5] relates to SF-295 CNS.
Assay [6] deals with SF-539 CNS.
For assay [7], the system named is UACC-257 melanoma.
Assay [8] concerns M14 melanoma.
Assay [9] has as its system HCT-15 colon.
In assay [10] the test system is HT29 colon.
For assay [11], the system named is SNB-75 CNS.
The test system of assay [12] is SNB-19 CNS.
The subject of assay [13] is U251 CNS.
Assay [14] concerns PC-3 prostate.
Assay [15] concerns SK-MEL-5 melanoma.
In assay [16] the test system is UACC-62 melanoma.
The subject of assay [17] is LOX IMVI melanoma.
Assay [18] has as its system SK-MEL-28 melanoma.
The test system of assay [19] is DU-145 prostate.

On to `O=C1c2cc(S(=O)(=O)O)ccc2C(=O)c2c1cccc2[N+](=O)[O-]`, for which the growth in assay [1] is 111% (inactive); in assay [2], 112% (inactive); in [3] it was 128% (inactive); in [4], 108% (inactive); in assay [5], 100% (inactive); in assay [6], 104% (inactive). For the same molecule, the growth in assay [7] was 93% (inactive); in [8], 95.2% (inactive); in assay [9], 110% (inactive); in [10], 104% (inactive); in [11], 110% (inactive); in assay [12], 106% (inactive). Further, the growth is 99.2% (inactive) in assay [13]; 96.3% (inactive) in [14]; 114% (inactive) in [15]; 110% (inactive) in assay [16]; 103% (inactive) in assay [17]; 121% (inactive) in [18].

For the molecule `CC(C)N1CCN(c2ccc(OC[C@H]3CO[C@](Cn4cncn4)(c4ccc(Cl)cc4Cl)O3)cc2)CC1`, the growth in [19] is 111% (inactive); in [1] it was 86.1% (inactive); in assay [2], 65.8% (inactive); in [3], 74.7% (inactive); in assay [4], 102% (inactive); in [5], 89% (inactive). For the same molecule, the growth is 79.4% (inactive) in [6]; -28.4% (active) in assay [7]; 52.8% (inactive) in [8]; 62.3% (inactive) in assay [9]; 21.5% (inactive) in assay [10]; 97.7% (inactive) in assay [12]. The growth in assay [13] was 73.8% (inactive); in assay [14] it was 73.9% (inactive); in assay [15], 47.9% (inactive); in assay [16], 71.6% (inactive); in assay [17] it was 86.5% (inactive); in [18], 63.2% (inactive).

Take `Cc1cc[n+](CCc2ccccc2)cc1`: the growth in assay [3] was 108% (inactive); in assay [13], 97.2% (inactive).

For the molecule `Cc1ccc(N(CSc2ccc(Cl)cc2)CSc2ccc(Cl)cc2)cc1`, the growth in assay [19] was 44.8% (inactive); in assay [1], 69.1% (inactive); in [2], 18.4% (inactive); in assay [3], 91.4% (inactive); in [4], 25% (inactive); in [5] it was 11.3% (inactive). In addition, the growth in assay [6] is 16.1% (inactive); in [7] it was 88.9% (inactive); in [8], 57.8% (inactive); in assay [9] it was 67.2% (inactive); in assay [10], 74.7% (inactive); in [11], 106% (inactive). Further, the growth in assay [12] is 78.6% (inactive); in assay [14], 10.8% (inactive); in assay [16], 60% (inactive); in [17], -10.1% (active); in assay [18] it was 102% (inactive).

As to `O=[N+]([O-])c1ccc(O)c2ncccc12`, the growth in assay [19] was 75.8% (inactive); in assay [1] it was 52.2% (inactive); in assay [2], 46% (inactive); in assay [3], 92.4% (inactive); in assay [4], 50.2% (inactive); in [5], 24.5% (inactive). Also, the growth was 42.2% (inactive) in assay [6]; 73.6% (inactive) in assay [7]; 47.3% (inactive) in [8]; 31.5% (inactive) in assay [9]; 81% (inactive) in [10]; 84.1% (inactive) in assay [11]. In addition, the growth is 37.9% (inactive) in [12]; 34.2% (inactive) in assay [13]; 37.9% (inactive) in [14]; 56.4% (inactive) in assay [15]; 29.1% (inactive) in [16]; 81.7% (inactive) in assay [18].

For `CON=C1C[C@]2(C[C@@H]3C[C@@H](C/C=C(\C)C[C@@H](C)/C=C/C=C4\CO[C@@H]5[C@H](O)C(C)=C[C@@H](C(=O)O3)[C@]45O)O2)O[C@H](/C(C)=C/C(C)C)[C@H]1C`, the growth in [19] is 39.6% (inactive); in [1], 65.9% (inactive); in [2], 54% (inactive); in [3], 47.2% (inactive); in assay [4], 58.3% (inactive); in [5] it was 33% (inactive). Also, the growth is 85.1% (inactive) in assay [6]; 81.3% (inactive) in assay [7]; 57.4% (inactive) in assay [8]; 48.4% (inactive) in assay [9]; 32.4% (inactive) in assay [10]; 140% (inactive) in [11]. The growth in assay [12] was 63.3% (inactive); in assay [13], 39.5% (inactive); in assay [14] it was 13.5% (inactive); in assay [15], 65.1% (inactive); in [18] it was 85.8% (inactive).

As to `COc1ccc(CC2c3cc(OC)c(OC)c(OC)c3CC[N+]2(C)C)cc1Oc1ccc(CC2c3cc4c(c(OC)c3CCN2C)OCO4)cc1` (stereo unspecified), in assay [16], the growth is 80% [100 µM] (inactive) and 8.64% [100 µM] (active).

`O=C(CCc1ccccc1)On1c(-c2ccccc2)nc2ccccc2c1=S`: the growth in assay [16] is -68.8% [100 µM] (active) and -83.7% [100 µM] (active).

Regarding `O=C(O)C[C@H](O)C[C@H](O)/C=C/c1c(C2CC2)nc2ccccc2c1-c1ccc(F)cc1`, the growth was 113% (inactive) in [19]; 104% (inactive) in [1]; -47.7% (active) in assay [2]; 63.5% (inactive) in [3]; 31.9% (inactive) in assay [4]; 22.9% (inactive) in [5]. Moreover, the growth in assay [6] is 81.2% (inactive); in assay [7] it was 95.5% (inactive); in assay [8], 90.8% (inactive); in assay [9], 46.5% (inactive); in assay [10], 107% (inactive); in assay [11], 103% (inactive). Besides, the growth was 74.9% (inactive) in assay [12]; 42.8% (inactive) in assay [13]; 26.9% (inactive) in [14]; 67.6% (inactive) in [15]; 19.5% (inactive) in assay [16]; 34.5% (inactive) in assay [17]. Besides, in [18], the growth is 113% (inactive).
